Laboratory results as given in PubChem BioAssay (Tox21).
Values joined by “and” are separate entries in the source; they are usually repeats but may differ in a detail not shown here. Equal values may be shown once. Results filed as inconclusive are left out. Active and inactive are the calls of the source. Unless noted, the call rests on the fitted dose curve.

Experiments:
[1] = Nuclear factor erythroid 2-related factor 2/antioxidant responsive element (Nrf2/ARE) small molecule agonists: qHTS cell viability counter screen in human keratinocytes (AID 1919968; active means well fitted curve in the direction sought with a large enough effect in the repeat runs; an effect the other way counts as inactive or inconclusive; further: nearly all actives have a fitted effect of over 55% in size; further: potency means the concentration at half of the fitted maximal effect)
How it was run: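 Cells of the KeratinoSens line were plated at 1,500 per well and left for 5 h before compound transfer from DMSO stocks. After a 23 h incubation (37 C, 5% CO2), CellTiter-Fluor was added. Signal was taken as fluorescence intensity 1 h later.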

[2] = target: Gonadotropin-releasing hormone receptor (Homo sapiens) (UniProt P30968); experiment: Human gonadotropin-releasing hormone receptor (GnRHR) small molecule agonists, calcium flux assay in GnRHR-HEK293 cells (AID 1920063); further: nearly all actives have a fitted effect of over 35% in size
Sequence of Gonadotropin-releasing hormone receptor (Homo sapiens) (P30968 whole entry, looked up): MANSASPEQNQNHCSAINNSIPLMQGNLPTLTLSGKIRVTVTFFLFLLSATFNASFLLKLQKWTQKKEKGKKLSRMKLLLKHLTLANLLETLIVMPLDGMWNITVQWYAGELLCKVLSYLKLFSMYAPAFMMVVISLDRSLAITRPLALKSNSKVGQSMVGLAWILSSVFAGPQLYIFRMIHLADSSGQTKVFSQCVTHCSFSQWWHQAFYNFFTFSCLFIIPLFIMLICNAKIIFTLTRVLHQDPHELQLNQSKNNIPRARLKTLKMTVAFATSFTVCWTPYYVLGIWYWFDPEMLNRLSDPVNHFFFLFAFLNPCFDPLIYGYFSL
How it was run: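 Compounds dissolved in DMSO are pin-transferred onto dye-loaded GnRHR-HEK293 cells, which were seeded 18 h before at 37 C/5% CO2. Calcium signal is read as fluorescence intensity at 1 s intervals for 3 min.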

[3] = target: KiSS-1 receptor (Homo sapiens) (UniProt Q969F8); experiment: Human kisspeptin (KISS1R) small molecule agonists, calcium flux assay in KISS1R-HEK293 cells (AID 1920064; active means well fitted curve in the direction sought with a large enough effect in the repeat runs; an effect the other way counts as inactive or inconclusive)
Sequence of KiSS-1 receptor (Homo sapiens) (Q969F8 whole entry, looked up): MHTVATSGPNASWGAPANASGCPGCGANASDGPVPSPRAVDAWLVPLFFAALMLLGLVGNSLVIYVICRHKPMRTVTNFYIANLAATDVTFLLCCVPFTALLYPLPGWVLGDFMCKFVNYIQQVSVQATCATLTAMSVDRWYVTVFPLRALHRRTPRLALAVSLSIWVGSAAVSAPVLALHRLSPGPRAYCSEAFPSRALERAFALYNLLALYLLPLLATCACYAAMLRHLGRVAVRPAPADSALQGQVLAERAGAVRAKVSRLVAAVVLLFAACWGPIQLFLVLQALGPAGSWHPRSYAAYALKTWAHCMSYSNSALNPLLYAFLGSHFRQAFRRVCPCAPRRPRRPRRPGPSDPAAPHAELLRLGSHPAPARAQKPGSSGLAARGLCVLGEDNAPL
How it was run: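 Cell line: HEK293, stable human KISS1R. Dye loading 1 h at 37 C after 18 h culture. Read: kinetic fluorescence, 480/540 nm, 3 min at 1 s intervals.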

[4] = G protein-coupled receptor (GPCR) small molecule agonists, calcium flux assay: HEK293 wild type cell line counter screen (AID 1920065)
How it was run: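 Tox21 10K compounds, 15 concentrations each in triplicate, pin-transferred in DMSO onto dye-loaded cells; kinetic read at 480/540 nm for 3 min, 1 s intervals.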

[5] = p53 small molecule agonists, cell-based qHTS assay with human liver microsomes (AID 1963577)
How it was run: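 Compounds act here after metabolic activation: human liver microsomes and NADPH, both at 0.5 mg/mL final, were co-added to p53RE-bla cells. Incubation ran 16 h at 37 C, followed by LiveBLAzer detection.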

[6] = p53 small molecule agonists, cell-based qHTS assay with human liver microsomes: qHTS cell viability counter screen (AID 1963579); further: nearly all actives have a fitted effect of over 45% in size
How it was run: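 Cells carrying the p53 response-element beta-lactamase reporter are treated for 16 h at 37 C with test compounds in the presence of human liver microsomes and NADPH (both 0.5 mg/mL final); ATP-based CellTiter-Glo luminescence then reports viability.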

[7] = p53 small molecule agonists, cell-based qHTS assay with rat liver microsomes: qHTS cell viability counter screen (AID 1963580); further: nearly all actives have a fitted effect of over 45% in size
How it was run: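 Rat liver microsome (0.5 mg/mL final) and NADPH (0.5 mg/mL final) co-incubation with compounds for 16 h at 37 C on HCT-116 p53RE-bla cells; cytotoxicity taken from intracellular ATP luminescence.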

[8] = p53 small molecule agonists, cell-based qHTS assay: qHTS cell viability counter screen (AID 1963581); further: nearly all actives have a fitted effect of over 45% in size
How it was run: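 ATP content measured by luminescence in HCT-116 p53RE-bla cells treated 16 h at 37 C, same wells as the reporter screen.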

[9] = target: 5-hydroxytryptamine receptor 2A (Homo sapiens) (UniProt P28223); experiment: 5-hydroxytryptamine receptor 2A (HTR2A) small molecule antagonists, cell-based qHTS assay (AID 1963586); further: nearly all actives have a fitted effect of over 45% in size; further: potency means the concentration at half of the fitted maximal effect
Sequence of 5-hydroxytryptamine receptor 2A (Homo sapiens) (P28223 whole entry, looked up): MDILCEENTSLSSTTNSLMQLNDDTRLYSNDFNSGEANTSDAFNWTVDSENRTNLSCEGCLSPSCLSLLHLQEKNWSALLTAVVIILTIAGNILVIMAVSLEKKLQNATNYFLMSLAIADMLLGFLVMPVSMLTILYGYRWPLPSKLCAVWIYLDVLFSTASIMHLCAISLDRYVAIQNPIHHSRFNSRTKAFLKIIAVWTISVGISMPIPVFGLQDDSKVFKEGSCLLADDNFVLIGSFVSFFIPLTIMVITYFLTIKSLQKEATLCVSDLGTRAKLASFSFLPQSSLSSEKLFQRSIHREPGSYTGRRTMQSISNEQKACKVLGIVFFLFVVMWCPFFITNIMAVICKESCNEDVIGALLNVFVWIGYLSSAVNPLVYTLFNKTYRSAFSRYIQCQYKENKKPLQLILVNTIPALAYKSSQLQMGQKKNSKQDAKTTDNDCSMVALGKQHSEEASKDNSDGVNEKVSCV
How it was run: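 CHO cells stably expressing human HTR2A were plated for 18 h at 37 C, then loaded with calcium dye for 1 h. Compounds were preincubated 5 min at room temperature before DOI (4 nM solution) was added. Kinetic fluorescence was read for 3 min.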

[10] = target: 5-hydroxytryptamine receptor 2A (Homo sapiens) (UniProt P28223); experiment: 5-hydroxytryptamine receptor 2A (HTR2A) small molecule agonists, cell-based qHTS assay (AID 1963587); further: nearly all actives have a fitted effect of over 30% in size
How it was run: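 Kinetic calcium-flux fluorescence (2 min, 1 sec intervals) after compound addition in agonist mode. HTR2A-CHO cells were cultured 18 h, then dye-loaded 1 h at 37 C.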

[11] = target: Muscarinic acetylcholine receptor M1 (Homo sapiens) (UniProt P11229); experiment: Cholinergic receptor muscarinic 1 (CHRM1) small molecule antagonists, cell-based qHTS assay (AID 1963588); further: nearly all actives have a fitted effect of over 40% in size; further: potency means the concentration at half of the fitted maximal effect
Sequence of Muscarinic acetylcholine receptor M1 (Homo sapiens) (P11229 whole entry, looked up): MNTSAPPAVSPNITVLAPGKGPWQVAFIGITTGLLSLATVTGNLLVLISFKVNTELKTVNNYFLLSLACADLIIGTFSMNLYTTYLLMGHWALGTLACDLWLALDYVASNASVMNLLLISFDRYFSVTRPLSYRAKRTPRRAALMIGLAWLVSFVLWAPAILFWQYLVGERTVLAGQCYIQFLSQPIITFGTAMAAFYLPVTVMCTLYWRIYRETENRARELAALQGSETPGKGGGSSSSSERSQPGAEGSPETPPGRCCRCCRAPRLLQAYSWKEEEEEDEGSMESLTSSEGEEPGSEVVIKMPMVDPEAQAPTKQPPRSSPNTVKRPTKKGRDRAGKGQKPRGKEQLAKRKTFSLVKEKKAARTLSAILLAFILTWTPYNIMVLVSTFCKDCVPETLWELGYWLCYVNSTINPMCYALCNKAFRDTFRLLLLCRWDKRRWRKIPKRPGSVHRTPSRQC
How it was run: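 Compounds were tested at 15 concentrations in three independent runs. Dye-loaded CHRM1-CHO cells were exposed 5 min at room temperature before stimulation by acetylcholine added at 50nM. Intracellular calcium was read kinetically on FDSS for 3 min.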

[12] = target: Beta-2 adrenergic receptor (Homo sapiens) (UniProt P07550); experiment: Adrenergic beta2 receptor (ADRB2) small molecule antagonists, cell-based qHTS assay (AID 1963592); further: series mostly up to about 92 µM; nearly all actives have a fitted effect of over 50% in size
Sequence of Beta-2 adrenergic receptor (Homo sapiens) (P07550 whole entry, looked up): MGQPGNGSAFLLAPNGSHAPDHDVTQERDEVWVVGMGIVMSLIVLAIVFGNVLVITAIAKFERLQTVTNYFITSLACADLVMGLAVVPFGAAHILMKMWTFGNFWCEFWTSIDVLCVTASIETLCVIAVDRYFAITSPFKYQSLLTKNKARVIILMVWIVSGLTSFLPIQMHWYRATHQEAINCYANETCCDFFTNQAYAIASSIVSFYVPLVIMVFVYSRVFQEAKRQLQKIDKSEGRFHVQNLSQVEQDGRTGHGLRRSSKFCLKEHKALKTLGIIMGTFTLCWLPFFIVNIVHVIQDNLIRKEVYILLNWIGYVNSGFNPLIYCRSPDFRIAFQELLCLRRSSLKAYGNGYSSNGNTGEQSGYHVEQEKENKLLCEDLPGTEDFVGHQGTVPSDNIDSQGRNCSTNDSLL
How it was run: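 Assay format: CHO-ADRB2 cells, 18-20hr seeding at 37C/5% CO2, then compound plus 1nM isoproterenol agonist mix for 0.5hr RT. Homogeneous time-resolved fluorescence cAMP detection after 1hr, expressed as 665/615 nm ratio.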

[13] = target: Beta-2 adrenergic receptor (Homo sapiens) (UniProt P07550); experiment: Adrenergic beta2 receptor (ADRB2) small molecule agonists, cell-based qHTS assay (AID 1963593);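 further: CHO cells stably overexpressing human ADRB2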
How it was run: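 CHO cells stably over-expressing ADRB2 were plated overnight at 37C, then dosed with compounds plus a stimulation mix containing 100uM IBMX and 25uM Ro-20-1724 for 0.5hr at room temperature. cAMP was measured by HTRF competition, 1hr.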

[14] = target: D(2) dopamine receptor (Homo sapiens) (UniProt P14416); experiment: Dopamine D2 receptor (DRD2) small molecule antagonists, cell-based qHTS assay (AID 1963595; active means well fitted inhibition curve with a large enough effect in the signal ratio in the repeat runs, with a control signal flat; the % refers to the signal ratio)
Sequence of D(2) dopamine receptor (Homo sapiens) (P14416 whole entry, looked up): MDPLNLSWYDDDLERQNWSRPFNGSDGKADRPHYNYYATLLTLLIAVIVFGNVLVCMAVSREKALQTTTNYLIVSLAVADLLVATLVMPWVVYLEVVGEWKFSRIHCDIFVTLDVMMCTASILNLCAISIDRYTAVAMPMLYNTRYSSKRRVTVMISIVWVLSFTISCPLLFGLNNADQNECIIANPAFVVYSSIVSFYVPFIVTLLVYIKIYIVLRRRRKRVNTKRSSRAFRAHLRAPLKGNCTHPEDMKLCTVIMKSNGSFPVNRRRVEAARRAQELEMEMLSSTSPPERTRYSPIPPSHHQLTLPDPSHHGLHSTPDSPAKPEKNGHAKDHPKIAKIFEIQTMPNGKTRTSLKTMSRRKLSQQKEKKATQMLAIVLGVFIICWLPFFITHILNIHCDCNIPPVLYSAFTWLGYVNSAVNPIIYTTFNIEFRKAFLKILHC
How it was run: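 DRD2-HEK293; 0.1 mM Ro20-1724; cpd 10 min RT; NKH477 200 nM + quinpirole 12 nM, 30 min RT; HTRF cAMP (cAMP-d2/anti-cAMP cryptate), 665/620 nm ratio after 1 h.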

[15] = p53 small molecule agonists, cell-based qHTS assay with rat liver microsomes (AID 1963578)
How it was run: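 Read-out is beta-lactamase reporter fluorescence (LiveBLAzer, 2 h, room temperature, dark) in p53RE-bla cells treated 16 h at 37 C with compound, rat liver microsomes and NADPH, both 0.5 mg/mL final.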

[16] = target: Muscarinic acetylcholine receptor M1 (Homo sapiens) (UniProt P11229); experiment: Cholinergic receptor muscarinic 1 (CHRM1) small molecule agonists, cell-based qHTS assay (AID 1963589); further: nearly all actives have a fitted effect of over 35% in size
How it was run: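 Homogeneous fluorescence calcium flux, agonist mode. Human M1-expressing CHO cells; compound dosed at 15 concentrations, three independent runs; signal sampled every 1 sec.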

[17] = target: D(2) dopamine receptor (Homo sapiens) (UniProt P14416); experiment: Dopamine D2 receptor (DRD2) small molecule agonists, cell-based qHTS assay (AID 1963594); further: nearly all actives have a fitted effect of over 35% in size
How it was run: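 cAMP accumulation in DRD2-HEK293 cells measured by HTRF after 1 h detection; compounds added 10 min before NKH477 (200nM […]) forskolin-analogue stimulation, 30 min at room temperature, with Ro20-1724 present at 0.1 mM final.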

[18] = cAMP Responsive Elements (CRE) small molecule agonists, cell-based qHTS assay (AID 1963590)
How it was run: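 HEK 293T cells stably bearing CRE-bla were plated at 2,000 cells per well and rested 18 h. Compounds, positive controls or DMSO were added for 3 h at 37 C. LiveBLAzer B/G substrate was then loaded for 2 h at room temperature.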

[19] = cAMP Responsive Elements (CRE) small molecule antagonists, cell-based qHTS assay (AID 1963591; active means well fitted inhibition curve with a large enough effect in the signal ratio in the repeat runs, not every such curve was filed as active; the % refers to the signal ratio)
How it was run: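 First, CRE-bla HEK293T cells settled 18 h at 37 C. Next, compound and 0.25 uM final NKH477 were applied for 3 h. Last, LiveBLAzer B/G substrate was loaded for 2 h at room temperature.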

[20] = p53 small molecule agonists, cell-based qHTS assay (AID 1963582; active means well fitted activation curve with a large enough effect in the signal ratio in the repeat runs, not every such curve was filed as active; the % refers to the signal ratio)
How it was run: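 16 h compound exposure (37 C) of p53 response element–bla cells, preceded by 5 h recovery at 37 C/5% CO2; read-out via LiveBLAzer B/G FRET substrate, 2 h RT, fluorescence intensity.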

Measured: Potency

O=C(Nc1ccccc1)N(Cc1ccc(Cl)cc1)C1CCCC1
active: [11] 37.5 µM
inactive: [1] | [2] | [3] | [4] | [5] | [6] | [7] | [8] | [9] | [10] | [12] | [13] | [14]

O=[N+]([O-])c1ccc(Nc2ccccc2)cc1
active: [1] 61.6 µM | [9] 16.9 µM and 16.8 µM
inactive: [2] | [3] | [4] | [5] | [15] | [6] | [7] | [10] | [11] | [16] | [17] | [14]

SCc1ccccc1
inactive: [1] | [2] | [3] | [4] | [5] | [15] | [6] | [8] | [10] | [16] | [18] | [19] | [12] | [14]

CC1(C)CON(Cc2ccccc2Cl)C1=O
inactive: [1] | [2] | [3] | [4] | [5] | [6] | [7] | [8] | [20] | [9] | [10] | [11] | [18] | [19] | [12] | [17] | [14]

COC1=CC(=O)O[C@@H](/C=C/c2ccccc2)C1
inactive: [1] | [2] | [3] | [4] | [5] | [15] | [7] | [8] | [9] | [10] | [11] | [16] | [12] | [17] | [14]

O=C(O)CBr
inactive: [1] | [2] | [3] | [4] | [5] | [6] | [7] | [8] | [9] | [10] | [11] | [16] | [18] | [19] | [12] | [17] | [14]

O=C1CN2CCOC2(c2ccccc2Cl)c2cc(Cl)ccc2N1 (configuration not stated)
inactive: [1] | [2] | [3] | [4] | [5] | [15] | [6] | [20] | [9] | [10] | [11] | [18] | [19] | [12] | [17] | [14]

C[C@]12CC[C@@H](O)C[C@@H]1CC[C@@H]1[C@@H]2CC[C@]2(C)C(=O)CC[C@@H]12
inactive: [1] | [2] | [3] | [4] | [5] | [15] | [6] | [7] | [20] | [18] | [19] | [17]

CC(C)=CC1C(C(=O)OC(C#N)c2cccc(Oc3ccccc3)c2)C1(C)C (configuration not stated)
inactive: [1] | [2] | [3] | [4] | [6] | [7] | [8] | [9] | [10] | [11] | [16] | [18] | [19] | [12] | [17] | [14]

BrCC(Br)(Br)Br
inactive: [1] | [2] | [3] | [4] | [15] | [6] | [7] | [8] | [20] | [9] | [11] | [16] | [18] | [19] | [12] | [17]

CCOP(=S)(Oc1cnc(C(C)(C)C)nc1)OC(C)C (configuration not stated)
inactive: [1] | [2] | [3] | [4] | [6] | [7] | [8] | [20] | [10] | [11] | [16] | [12] | [17] | [14]

CC(C)COP(=O)(OCC(C)C)OCC(C)C
inactive: [1] | [2] | [3] | [4] | [6] | [7] | [8] | [20] | [9] | [10] | [11] | [16] | [18] | [19] | [12] | [17] | [14]
